Results: PubChem BioAssay (Tox21)
Values joined by “and” are separate entries in the source; they are usually repeats but may differ in a detail not shown here. Equal values may be shown once. Results filed as inconclusive are left out. Entries that show only a call come without a potency. Some compounds were tested as several samples or in several runs, with calls that do not always agree. Active and inactive are the calls of the source. Unless noted, the call rests on the fitted dose curve; in most records, active means well fitted curve in the direction sought with a large enough effect in the repeat runs; inconclusive means weak or mixed curves; inactive means no such curve, though single readings can be large; an effect the other way counts as inactive or inconclusive.

Legend:
[1] = qHTS assay to identify small molecule agonists of the hypoxia (HIF-1) signaling pathway - cell viability counter screen (AID 1224844; calls by dose curve; further: nearly all actives have a fitted effect of over 50% in size)
How it was run: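 Tox21 10K compounds were added to HRE-bla ME-180 cells (0.5% dialyzed FBS) and incubated 17 hrs at 37C; ATP-based CellTiter-Glo luminescence then reported cell viability in the same wells.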

[2] = qHTS assay to identify small molecule agonists of H2AX (AID 1224845; active means well fitted activation curve with a large enough effect in the signal ratio in the repeat runs, not every such curve was filed as active; the % refers to the signal ratio)
How it was run: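 Phospho-H2AX Ser139 measured by HTRF (ex 320 nm; em 665 and 620 nm) after 24 hr antibody incubation. Compounds, 15 concentrations, 0.76% DMSO, were applied to CHO-K1 cells for 3hr at 37C before lysis.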

[3] = qHTS assay to identify small molecule agonists of the hypoxia (HIF-1) signaling pathway (AID 1224846; active means well fitted activation curve with a large enough effect in the signal ratio in the repeat runs, not every such curve was filed as active; the % refers to the signal ratio)
How it was run: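 Steps: seed ME-180 HRE-bla cells (2,000/well, 0.5% dialyzed FBS); incubate 5 hrs at 37C; pin-transfer compounds or DMSO; incubate 17 hrs; add LiveBLAzer B/G substrate CCF4-AM; measure reporter activation by FRET.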

[4] = qHTS assay to identify small molecule agonists of H2AX - cell viability counter screen (AID 1224847; calls by dose curve;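 further: wild-type CHO-K1 cells; top concentration of the series differs between compounds; nearly all actives have a fitted effect of over 30% in size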)
How it was run: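 Counter-screen for viability: CellTiter-Glo ATP luminescence read after 3 h compound treatment (15-point titration, 0.76% DMSO final) of CHO-K1 cells at 37C, with 30 min room-temperature reagent incubation.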

[5] = qHTS RealTime-Glo MT Cell Viability Assay in HepG2 cells - 24 hour (AID 1224867); further: nearly all actives have a fitted effect of over 50% in size
How it was run: (§1)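 Compound treatment began 5 h after plating HepG2 cells (600/well) with NanoLuc luciferase and prosubstrate. Plates stayed at 37 C for 40 h; luminescence was captured at six time points, 0 h through 40 h.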

[6] = qHTS RealTime-Glo MT Cell Viability Assay in HEK293 cells - 32 hour (AID 1224868); further: nearly all actives have a fitted effect of over 50% in size; further: potency means the concentration at half of the fitted maximal effect
How it was run: (§2)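 Quantitative high-throughput screen of the Tox21 10K library in HEK293: cells and RealTime-Glo reagents plated together, compound added at 5 h, luminescence monitored through 40 h at 37 C.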

[7] = A CellTox Green Cytotoxicity Assay to monitor cytotoxicity in HEK293 cells - 0 hour (AID 1224869); further: nearly all actives have a fitted effect of over 50% in size
How it was run: (§3)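 Cytotoxicity was tracked continuously in HEK293 cells by a DNA-binding dye excluded from viable cells. Compounds were transferred in DMSO 5 h after seeding; fluorescence was recorded at intervals up to 40 h.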

[8] = qHTS RealTime-Glo MT Cell Viability Assay in HepG2 cells - 40 hour (AID 1224870); further: nearly all actives have a fitted effect of over 50% in size
How it was run: (§4)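 Real-time viability: cells seeded at 600 per well together with NanoLuc and cell-permeant prosubstrate, compounds added after 5 h incubation. Luminescence tracked at 0, 8, 16, 24, 32 and 40 h of exposure.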

[9] = A CellTox Green Cytotoxicity Assay to monitor cytotoxicity in HEK293 cells - 40 hour (AID 1224871); further: nearly all actives have a fitted effect of over 45% in size; further: potency means the concentration at half of the fitted maximal effect
How it was run: as §3

[10] = qHTS RealTime-Glo MT Cell Viability Assay in HEK293 cells - 16 hour (AID 1224872); further: nearly all actives have a fitted effect of over 50% in size; further: potency means the concentration at half of the fitted maximal effect
How it was run: as §2

[11] = qHTS RealTime-Glo MT Cell Viability Assay in HepG2 cells - 8 hour (AID 1224873); further: nearly all actives have a fitted effect of over 55% in size
How it was run: as §4

[12] = A CellTox Green Cytotoxicity Assay to monitor cytotoxicity in HEK293 cells - 24 hour (AID 1224875); further: nearly all actives have a fitted effect of over 45% in size
How it was run: as §3

[13] = A CellTox Green Cytotoxicity Assay to monitor cytotoxicity in HepG2 cells - 16 hour (AID 1224876); further: nearly all actives have a fitted effect of over 45% in size
How it was run: (§5)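 Real-time, homogeneous cytotoxicity readout: dead-cell DNA staining by CellTox Green in HepG2 monolayers, fluorescence measured at timed intervals up to 40 h of continuous compound exposure.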

[14] = qHTS RealTime-Glo MT Cell Viability Assay in HepG2 cells - 32 hour (AID 1224877); further: nearly all actives have a fitted effect of over 55% in size
How it was run: as §1

[15] = A CellTox Green Cytotoxicity Assay to monitor cytotoxicity in HepG2 cells - 24 hour (AID 1224878); further: nearly all actives have a fitted effect of over 45% in size
How it was run: as §5

[16] = A CellTox Green Cytotoxicity Assay to monitor cytotoxicity in HepG2 cells - 40 hour (AID 1224879); further: nearly all actives have a fitted effect of over 40% in size
How it was run: as §5

[17] = qHTS RealTime-Glo MT Cell Viability Assay in HEK293 cells - 0 hour (AID 1224880)
How it was run: (§6)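 Nonlytic bioluminescent viability monitoring. HEK293 at 600 cells/well with reagent; 5 h settle; compound transfer by pintool; plates held at 37 C and read at set time points.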

[18] = qHTS RealTime-Glo MT Cell Viability Assay in HEK293 cells - 40 hour (AID 1224874); conditions: RealTime-Glo luminescence; max response: stronger effect = lower value; further: nearly all actives have a fitted effect of over 50% in size
How it was run: as §6

[19] = qHTS assay to identify small molecule agonists of the estrogen related receptor (ERR) signaling pathway from Tox21 library (AID 1224849; calls by dose curve; further: nearly all actives have a fitted effect of over 15% in size); conditions: ERR reporter cell line, ONE-Glo luciferase, 18 h
How it was run: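 Agonist signal is luciferase luminescence from an ERR reporter cell line treated 18 h at 37 C with DMSO-dissolved compounds, read 30 min after ONE-Glo addition at room temperature.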

SMILES | Potency [1] | Potency [2] | outcome [3] | Potency [4] | Potency [5] | Potency [6] | Potency [7] | Potency [8] | Potency [9] | Potency [10] | Potency [11] | Potency [12] | Potency [13] | Potency [14] | Potency [15] | Potency [16] | Potency [17] | max response [18] | activity change, positive = activation ([19]; at 42.5 µM (top of the series)) | activity change, positive = activation ([19]; at 92.4 µM (top of the series))
CC(=O)c1nccs1 | inactive | inactive | inactive | inactive | inactive | inactive | inactive | inactive | inactive | inactive | inactive | inactive | inactive | inactive | inactive | inactive | inactive |  |  | 
CCCOC(=O)NCCCN(C)C | inactive | inactive | inactive | inactive | inactive | inactive | inactive | inactive | inactive | inactive | inactive | inactive | inactive | inactive | inactive | inactive | inactive |  |  | 
CC(C)(C)NC[C@H](O)COc1nsnc1N1CCOCC1 | inactive | inactive |  | inactive | inactive | inactive | inactive | inactive | inactive and 3.38 µM (active) | inactive | inactive | inactive | inactive | inactive | inactive | inactive | inactive | -0.31% (inactive) and -1.2% (inactive) |  | 
O=C(O)C1=NN(c2ccc(S(=O)(=O)O)cc2)C(=O)C1 | inactive |  | inactive | inactive | inactive | inactive | inactive | inactive | inactive | inactive | inactive | inactive | inactive | inactive | inactive | inactive | inactive |  |  | 
CCc1cccc(O)c1 | inactive | inactive | inactive | inactive | inactive | inactive | inactive | inactive | inactive | inactive | inactive | inactive | inactive | inactive | inactive | inactive | inactive |  |  | 
Cc1nnc(NS(=O)(=O)c2ccc(N)cc2)s1 | inactive | inactive |  | inactive | inactive | inactive | inactive | inactive | inactive | inactive | inactive | inactive | inactive | inactive | inactive | inactive | inactive | -1.44% (inactive) and 9.25% (inactive) |  | 
N[C@@H](Cc1cc(I)c(Oc2ccc(O)c(I)c2)c(I)c1)C(=O)O | inactive |  | inactive | inactive | inactive | inactive | inactive | inactive | inactive | inactive | inactive | inactive | inactive | inactive | inactive | inactive |  | -20.1% (inactive) and -17.6% (inactive) |  | 
O=c1n(CCCN2CCN(c3cccc(Cl)c3)CC2)nc2ccccn12 | inactive | inactive |  | inactive | inactive | 13.8 µM (active) and 9.52 µM (active) | inactive | inactive | inactive | 12.3 µM (active) and 9.52 µM (active) | inactive | inactive | inactive | inactive | inactive | inactive | inactive |  | -14.9% (inactive) | -28.6% (inactive)
NC(=O)NC(N)=O | inactive | inactive | inactive | inactive | inactive | inactive | inactive | inactive | inactive | inactive | inactive | inactive | inactive | inactive | inactive | inactive | inactive |  |  | 
Brc1ccc(Oc2ccc(Br)cc2)cc1 | inactive | inactive | inactive | inactive | inactive | inactive | inactive | inactive | inactive | inactive | inactive | inactive | inactive | inactive | inactive | inactive | inactive |  |  | 
